# Bioassay records from PubChem.
# Sampled rows, rich in hits. Any-hit rate of the full collection: about 2.4%.
# AmpC inh no det: AmpC beta-lactamase inhibition, detergent-free assay; Potency, µM (doses to about 28.7 µM), inactives show at the highest dose activity change, negative = inhibition; P00811; AmpC nitrocefin hydrolysis, absorbance 480 nm, no detergent; 71,000 tested, 1.8% active; AID 585; further: % of control where 0% means no effect
# Target sequence (P00811 whole entry, looked up): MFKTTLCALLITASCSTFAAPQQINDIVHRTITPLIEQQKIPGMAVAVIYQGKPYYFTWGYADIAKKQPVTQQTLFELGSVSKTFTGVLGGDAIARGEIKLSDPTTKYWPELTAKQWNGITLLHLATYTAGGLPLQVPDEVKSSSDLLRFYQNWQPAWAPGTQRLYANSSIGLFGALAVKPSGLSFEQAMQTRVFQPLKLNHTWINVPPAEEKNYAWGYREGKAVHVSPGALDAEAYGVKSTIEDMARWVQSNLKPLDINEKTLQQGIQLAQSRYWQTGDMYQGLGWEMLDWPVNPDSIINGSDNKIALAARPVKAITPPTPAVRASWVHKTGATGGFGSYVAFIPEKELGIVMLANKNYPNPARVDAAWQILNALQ
#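 AmpC, 20 mM phosphate pH 7.0; 15 min cpd preinc, RT; start with nitrocefin (800 uM stock); A480 kinetic read, 20 s intervals, 4 min. No-enzyme wells = negative control.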
# AmpC inh det: inhibitors of E. coli AmpC beta-lactamase with detergent; P00811; purified AmpC, nitrocefin hydrolysis with detergent; Potency, µM (titrated, usually from 28.7 µM), for inactives: top-dose activity change, negative = inhibition; 71,000 tested, 0.09% active; active means well fitted curve in the direction sought with a large enough effect; inconclusive means small, poorly fitted or top-dose-only effect; further: on the % scale 0 is the no-effect control and ±100 the full control effect
#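 E. coli AmpC (5.3 nM) in 20 mM phosphate pH 7.0 with 0.01% Triton X-100, preincubated 15 min RT with compound; nitrocefin (2 uL of 800 uM stock) hydrolysis followed by 480 nm absorbance every 20 s over 4 min.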
# SmPrx2 inh: blocks S. mansoni peroxiredoxin 2 enzymatic activity; S. mansoni Prx2 activity coupled to TGR/GSH (TGR is thioredoxin glutathione reductase), NADPH fluorescence loss, qHTS; Potency, µM; 65,000 tested, 0.07% active; AID 448
#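 Purified S. mansoni TGR and Prx2 in pH 7.4 phosphate buffer with EDTA and Tween-20 were preincubated with compounds for 15 min. Further NADPH/GSH was added, then a 2.5 mM H2O2 aliquot initiated turnover, followed kinetically by NADPH fluorescence.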
# LT uptake inh: blocks cellular internalization of anthrax lethal toxin; AID 912; Cells, anthrax lethal toxin internalization, FRET ratio (460/530); 70,000 tested, 0.67% active; Potency, µM (highest dose often 40 µM), inactives show at the highest dose activity change, negative = inhibition, most hits filed as inhibitors; further: on the % scale 0 is the no-effect control and ±100 the full control effect; nearly all actives have a fitted effect of over 50% in size
# Active calls of the source: *; ? = inconclusive; nt = no result given; [ ] = remark or other dose. Unless noted, the call rests on the fitted dose curve. Potency means the concentration at half of the fitted maximal effect.
SMILES,AmpC inh no det,AmpC inh det,SmPrx2 inh,LT uptake inh
CCOc1ccc(C2N(c3ccc(Cl)cc3)C(=O)C3CCCN32)cc1OC (stereo not drawn),71.9%,3.8%,>57,6.9%
CCOC(=O)c1ccc(NC(=O)C2CCN(S(=O)(=O)c3ccccc3)CC2)cc1,6.4%,10.0%,>57,3.98µM*
NC(=O)COc1ccc(=O)n(-c2ccccc2)n1,3.98µM*[single pt active],10.3%,>57,-8.0%
COc1ccc2[nH]cc(CCNc3ncnc4ccc(-c5cccnc5)cc34)c2c1,-0.1%,9.1%,>57,-9.6%
Cc1cnc(NC(=O)COc2ccccc2Cl)s1,-10.2%,-4.2%,>57,?
CCC1CCCCN1S(=O)(=O)c1ccc(C(=O)Nc2nnc(-c3cccs3)o2)cc1 (stereo not drawn),12.6µM*,-7.7%,>57,?
COc1ccc(S(=O)(=O)Cc2ccc(C(=O)NCc3ccccn3)o2)cc1,3.98µM*[single pt active],11.0%,>57,?
Nc1c(C(=O)Nc2ccc3c(c2)OCCO3)nnn1CCc1ccccc1,3.98µM*[single pt active],8.1%,>57,?
CCSc1ccc2c(c1)N(CCCN1CCN(C)CC1)c1ccccc1S2,57.4%[12.8 µM],-3.2%[12.8 µM],>57,14.9%[3.58 µM]
Cc1cc(C)n2nc(C(=O)NCc3ccccc3)cc2n1,9.5%,-1.7%,nt,8.8%
O=C(CSc1nccc2ccccc12)N1CCN(c2ccccn2)CC1,16.6%,9.7%,>57,5.01µM*
O=C(CSc1nnc(COc2ccc(Cl)cc2)o1)N1CCN(c2ccccc2)CC1,-11.1%,-1.4%,>57,?
Cc1cccc(N2CCN(C(=O)c3ccc(N4CCCC4=O)cc3)CC2C)c1 (stereo not drawn),68.7%,-6.6%,>57,1.6%
CCCN1C(=O)c2cc(C(=O)NCCc3cccc(C)c3)ccc2C1O (stereo not drawn),3.98µM*[single pt active],17.0%,>57,?
Cc1c(C)c2cc(Cl)c(O)c(CN(C)C)c2oc1=O,-1.4%,-0.2%,nt,10.6%
COc1ccc(-c2nc3cnc(N4CCN(C)CC4)nc3n(CCC#N)c2=O)cc1,63.7%,-2.2%,>11.4,?
CCC/C=C(\CCC)C(NC(=O)c1ccc(C(F)(F)F)cc1)c1ccccc1 (stereo not drawn),20µM*[single pt active],3.0%,>57,-16.9%
CCOc1cc(C2C(C#N)=C(N)OC(C)=C2C(C)=O)cc(Br)c1O (stereo not drawn),-11.9%,1.9%,>57,-3.5%
COc1ccc(-c2nnc(SCC(=O)N3CCC(Cc4ccccc4)CC3)o2)cc1OC,132.6%,15.8%,>57,5.5%
COc1ccc(C2CC(c3cccc(OC)c3)n3nc(N)nc3N2)cc1 (stereo not drawn),3.98µM*[single pt active],8.9%,>57,-5.0%
CCCCC(=O)Nc1nnc(C)s1,-1.2%,-1.0%,>57,3.9%
Cc1nn2cc(-c3ccc(-c4ccccc4)cc3)nc2s1,12.6µM*,-2.8%,>57,1.0%
COc1ccccc1S(=O)(=O)Cc1ccc(C(=O)NCCN2CCCC2)o1,1.7%,-0.3%,>57,-1.4%
CCOC(=O)c1cnc2c(C#N)c(C)nn2c1C,-7.1%,-4.7%,>57,-4.8%
CCOC(=O)N1CCN(c2c(NCCN(C)Cc3ccccc3)c(=O)c2=O)CC1,3.98µM*[single pt active],9.8%,>57,-7.4%
SMILES,AmpC inh no det,AmpC inh det,SmPrx2 inh,LT uptake inh
Cc1ccc(NC(=O)CSc2nnc(Cn3c(=O)sc4ccccc43)n2C)cc1,23.1%,14.2%,>57,-9.3%
Cc1ccccc1OCc1nc(-c2ccc(NC(=O)c3ccco3)cc2)no1,-3.7%,1.0%,>57,?
COc1ccc(Cc2nnc(NC(=O)Cc3cccs3)s2)cc1OC,12.6µM*,-2.1%,>57,-3.4%
COc1ccc(OC)c(NC(=O)Nc2nnc(N3CCC(C)CC3)s2)c1,3.98µM*[single pt active],11.5%,>57,?
COc1ccc(-c2nc(CSCC(=O)N3CCN(c4cccc(C)c4)C(C)C3)c(C)o2)cc1OC (stereo not drawn),152.3%,10.4%,>57,10µM*
C=CCSC1=N/C(=C\c2cc(OC)c3c(c2)OCO3)C(=O)S1,-17.7%,6.9%,nt,?
Cc1cccc(CNc2ccnc(-c3cccc(C#N)c3)n2)c1,29.4%,-2.6%,>57,5.01µM*
COc1ccccc1-n1c(SC)nc(O)cc1=O,2.51µM*[single pt active],11.0%,>57,-12.2%
O=S(=O)(c1cccc2c(I)cccc12)N1CCCNCC1,41.7%,-2.6%,>25.6,3.16µM*
CCOc1ccccc1NC(=O)CSc1nnnn1Cc1ccccc1,2.7%,-2.3%,>57,-25.7%
